“And” between values parts separate entries of the source, which are not always exact repeats. Identical values can stand only once. About 2,000 (36%) of roughly 5,500 compounds were called active. Not shown: some 18% with an inconclusive outcome. Cut-off read from the data, not from the text of the source: active = normalized growth mostly below about 0.91 (no sharp cut-off); inconclusive = no clear call, values can overlap the other calls; inactive = mostly above about 0.92. The list shows a part of the results.
Assay: chemical genetic growth profiling, strain panel (AID 1159580);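 note: tested at 20 µM; growth read once vehicle control cultures reached saturation at 30 °C; 1 = growth at the plate median or of vehicle wells; lower values mean less growth of the strain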
Details: S. cerevisiae deletion strains, growth OD

Measured: normalized growth

C[C@H]1O[C@@H](O[C@H]2[C@@H](O)C[C@H](O[C@H]3[C@@H](O)C[C@H](O[C@H]4CC[C@]5(C)C6C[C@@H](O)[C@]7(C)[C@@H](C8=CC(=O)OC8)CC[C@]7(O)C6CC[C@@H]5C4)O[C@@H]3C)O[C@@H]2C)C[C@H](O)[C@@H]1O (stereo partly drawn)
inactive: locus YAL013W, strain DEP1, stronger effect = lower value 0.992 | locus YAL021C, strain ccr4, stronger effect = lower value 0.982 | locus YAL026C, strain drs2, stronger effect = lower value 1.01 | locus YAL030W, strain snc1, stronger effect = lower value 0.991 | locus YBL061C, strain skt5, stronger effect = lower value 0.99 | locus YBR009C, strain hhf1, stronger effect = lower value 1.08 | locus YBR021W, strain FUR4, stronger effect = lower value 1.01 | locus YBR023C, strain chs3, stronger effect = lower value 0.994 | locus YBR171W, strain sec66, stronger effect = lower value 0.984 | locus YBR229C, strain ROT2, stronger effect = lower value 1 | locus YBR231C, strain swc5, stronger effect = lower value 0.989 | locus YBR279W, strain paf1, stronger effect = lower value 0.996 | locus YCL011C, strain gbp2, stronger effect = lower value 0.967 | locus YCL016C, strain dcc1, stronger effect = lower value 0.992 | locus YCL029C, strain bik1, stronger effect = lower value 0.977 | locus YCL061C, strain MRC1, stronger effect = lower value 1.01 | locus YCL069W, strain vba3, stronger effect = lower value 0.991 | locus YCR088W, strain abp1, stronger effect = lower value 0.997 | locus YDL005C, strain med2, stronger effect = lower value 0.98 | locus YDL035C, strain GPR1, stronger effect = lower value 0.987 | locus YDL040C, strain nat1, stronger effect = lower value 0.999 | locus YDL074C, strain BRE1, stronger effect = lower value 0.982 | locus YDL101C, strain DUN1, stronger effect = lower value 1.01 | locus YDL134C, strain PPH21, stronger effect = lower value 1.03 | locus YDL185W, strain tfp1, stronger effect = lower value 0.955 | locus YDL192W, strain arf1, stronger effect = lower value 0.983 | locus YDR001C, strain nth1, stronger effect = lower value 0.982 | locus YDR069C, strain doa4, stronger effect = lower value 0.996 | locus YDR101C, strain arx1, stronger effect = lower value 0.982 | locus YDR137W, strain rgp1, stronger effect = lower value 0.978 | locus YDR150W, strain NUM1, stronger effect = lower value 0.991 | locus YDR159W, strain sac3, stronger effect = lower value 1.02 | locus YDR162C, strain NBP2, stronger effect = lower value 1.03 | locus YDR195W, strain ref2 0.987 | locus YDR297W, strain sur2, stronger effect = lower value 0.987 | locus YDR318W, strain mcm21, stronger effect = lower value 1 | locus YDR334W, strain swr1, stronger effect = lower value 0.957 | locus YDR335W, strain msn5, stronger effect = lower value 0.98 | locus YDR388W, stronger effect = lower value 0.984 | locus YDR392W, strain spt3, stronger effect = lower value 0.975 | locus YDR502C, strain sam2, stronger effect = lower value 1.01 | locus YEL003W, strain gim4, stronger effect = lower value 0.997 | locus YEL037C, strain rad23, stronger effect = lower value 1 | locus YEL061C, strain CIN8 (second series), stronger effect = lower value 0.992 | locus YEL061C, strain CIN8, stronger effect = lower value 1 | locus YER015W, strain faa2, stronger effect = lower value 1.01 | locus YER016W, strain bim1, stronger effect = lower value 0.987 | locus YER110C, stronger effect = lower value 0.961 | locus YER111C, strain swi4, stronger effect = lower value 1.01 | locus YER155C, strain BEM2 (second series), stronger effect = lower value 1.04 | locus YER155C, strain BEM2, stronger effect = lower value 0.986 | locus YER167W, strain BCK2, stronger effect = lower value 0.992 | locus YFR010W, strain ubp6, stronger effect = lower value 1 | locus YGL078C, strain dbp3, stronger effect = lower value 1 | locus YGL086W, strain mad1, stronger effect = lower value 0.969 | locus YGL167C, strain pmr1, stronger effect = lower value 0.998 | locus YGL173C, strain kem1, stronger effect = lower value 0.981 | locus YGL227W, strain vid30, stronger effect = lower value 0.99 | locus YGL240W, strain doc1, stronger effect = lower value 0.973 | locus YGL248W, strain PDE1, stronger effect = lower value 1.02 | locus YGL253W, strain hxk2, stronger effect = lower value 0.957 | locus YGR135W, strain pre9, stronger effect = lower value 1.01 | locus YGR252W, strain gcn5, stronger effect = lower value 1.09 | locus YHR013C, strain ard1, stronger effect = lower value 0.977 | locus YHR027C, strain rpn1, stronger effect = lower value 0.976 | locus YHR030C, strain SLT2, stronger effect = lower value 0.983 and 1.05 | locus YHR079C, strain IRE1 (second series), stronger effect = lower value 0.982 | locus YHR079C, strain IRE1, stronger effect = lower value 1.06 | locus YHR094C, strain hxt1, stronger effect = lower value 0.973 | locus YHR129C, strain ARP1, stronger effect = lower value 0.993 | locus YHR142W, strain chs7, stronger effect = lower value 0.964 | locus YHR200W, strain rpn10, stronger effect = lower value 0.97 | locus YIL066C, strain RNR3, stronger effect = lower value 1 | locus YIL073C, strain SPO22, stronger effect = lower value 0.937 | locus YIL125W, strain kgd1, stronger effect = lower value 0.941 | locus YIR030C, strain dcg1, stronger effect = lower value 0.99 | locus YJL092W, strain hpr5, stronger effect = lower value 0.996 | locus YJL095W, strain BCK1 (second series), stronger effect = lower value 0.976 | locus YJL095W, strain BCK1, stronger effect = lower value 1.02 and 1.06 | locus YJL115W, strain asf1, stronger effect = lower value 0.984 | locus YJL129C, strain trk1, stronger effect = lower value 0.979 | locus YJL134W, strain LCB3, stronger effect = lower value 0.985 | locus YJL154C, strain vps35, stronger effect = lower value 0.977 | locus YJL164C, strain tpk1, stronger effect = lower value 1.02 | locus YJL166W, strain qcr8, stronger effect = lower value 0.939 | locus YJL168C, strain set2, stronger effect = lower value 0.998 | locus YJL187C, strain SWE1 (second series), stronger effect = lower value 1.02 | locus YJL187C, strain SWE1, stronger effect = lower value 0.993
